Source: PubChem BioAssay (EPA / NIEHS)
Calls of active or inactive are those of the source. The calls were made as follows: active = hit-call score of the fitted dose curve at least 0.9, where 1 is the maximum; inactive = score below 0.9.

test: ATG_NF_kB_CIS: Attagene CIS-FACTORIAL HepG2 Assay for human Nuclear Factor Kappa B (NF-kB) (AID 2282991); conditions: HepG2 Attagene cis-factorial NF-kB reporter mRNA; actives raise or lower the signal
Method in brief: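 HepG2, transient multi-reporter transfection, cis promoter elements (endogenous TFs). 24 h exposure. Total RNA → RT → PCR → 6-FAM label → HpaI → CE. Gain/loss vs DMSO.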

outcome, inactive:
CCC(C)(CCC(C)C)C(=O)O (stereo not given)
CCCc1c(OCCCCc2nn[nH]n2)ccc(C(C)=O)c1O
Clc1ccccn1
c1cc(N(CC2CO2)CC2CO2)ccc1Cc1ccc(N(CC2CO2)CC2CO2)cc1 (stereo not given)
CCCCCCOC(=O)CCCCCCCC(=O)OCCCCCC
CC1=NN(c2cc(Cl)c(S(=O)(=O)O)cc2Cl)C(=O)C1N=Nc1ccc(S(=O)(=O)O)cc1 (stereo not given)
CCCCCCCCCCC1CO1 (stereo not given)
O=[N+]([O-])c1ccc2nc[nH]c2c1
CC(C)CC(=O)O
C[Si](C)(C)O[Si](C)(C)O[Si](C)(C)C
Cc1cc(O)cc(C)c1Cl
CC1=C(CC=O)C(C)(C)CCC1
Cc1cccnc1
Cc1ccccc1S(N)(=O)=O
CC(C)CC(=O)CC(C)CC(C)C (stereo not given)
CCCOCCC
CN(C)CCC(c1ccc(Cl)cc1)c1ccccn1 (stereo not given)
CN(C)CCCN1c2ccccc2CCc2ccc(Cl)cc21
CC/C=C\CC1=C(C)CCC1=O
C[C@H]1C[C@H]2[C@@H]3CCC4=CC(=O)C=C[C@]4(C)[C@@]3(F)[C@@H](O)C[C@]2(C)[C@@]1(O)C(=O)CO
COC(OC)C(C)c1ccccc1 (stereo not given)
COCCCN
COc1ccccc1OCC(O)CO (stereo not given)
OCCN(CCO)c1cccc(Cl)c1
CC=CC(=O)O

test: ATG_NRF2_ARE_CIS: Attagene CIS-FACTORIAL HepG2 Assay for human Nuclear Factor Erythroid 2 Related Factor 2 (NFR2) response to Antioxidant Response Elements (ARE) (AID 2282992); conditions: HepG2 Attagene ARE/NRF2 reporter, transcription factor activity; actives raise or lower the signal;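 as to AC50: reporter mRNA level measured by RT-PCR and capillary electrophoresis fluorescence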
Method in brief: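 Cis-factorial assay: transfected HepG2 reporter library, 24 h dosing, mRNA readout via RT-PCR/CE; DMSO-referenced bidirectional analysis.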

AC50, active:
Cc1cc(C)c(S(=O)(=O)O)cc1N=Nc1cc(S(=O)(=O)O)c2ccccc2c1O 72.2 µM
CCCc1c(OCCCCc2nn[nH]n2)ccc(C(C)=O)c1O 100 µM
O=C(O)Cc1c[nH]c2ccccc12 74.1 µM
CCCCCCCCCCC1CO1 (stereo not given) 128 µM
CC1=C(CC=O)C(C)(C)CCC1 30.2 µM
CN(C)CCCN1c2ccccc2CCc2ccc(Cl)cc21 17.7 µM
C[C@H]1C[C@H]2[C@@H]3CCC4=CC(=O)C=C[C@]4(C)[C@@]3(F)[C@@H](O)C[C@]2(C)[C@@]1(O)C(=O)CO 100 µM
OCCN(CCO)c1cccc(Cl)c1 175 µM
O=C(O)c1nc(Cl)c(Cl)c(Cl)c1Cl 15.3 µM

outcome, inactive:
c1cc(N(CC2CO2)CC2CO2)ccc1Cc1ccc(N(CC2CO2)CC2CO2)cc1 (stereo not given)
CCCCCCOC(=O)CCCCCCCC(=O)OCCCCCC
CC1=NN(c2cc(Cl)c(S(=O)(=O)O)cc2Cl)C(=O)C1N=Nc1ccc(S(=O)(=O)O)cc1 (stereo not given)
O=[N+]([O-])c1ccc2nc[nH]c2c1
CCCCn1cc[n+](C)c1
C[Si](C)(C)O[Si](C)(C)O[Si](C)(C)C
CC(O)(P(=O)(O)O)P(=O)(O)O
C=C(C)C(=O)OCC1CCCO1 (stereo not given)
OCCOCCOCCOCCOCCO
C1=CCC=C1
CCCOCCC
COC(OC)C(C)c1ccccc1 (stereo not given)
F[B-](F)(F)F
COCCCN
CC(=O)c1nccs1
COc1ccccc1OCC(O)CO (stereo not given)
